This is an account of results in PubChem BioAssay (NCATS).

Records with an inconclusive call do not appear. The source made the active and inactive calls. The call rests on the fitted dose curve.

The nature of test [1]: Primary qHTS for Huh7 cytotoxicity: counterscreen for inhibitors of MERS-S pseudotyped particle cell entry (AID 1479147). Conditions: outcome: dose series up to 57.1 µM unless noted.
Test [2] can be described thus: Primary qHTS for inhibitors of MERS-S pseudo-typed particle cell entry (AID 1479149). Further: nearly all actives have a fitted effect of over 60% in size. Further: potency means the concentration at half of the fitted maximal effect. Conditions: outcome: dose series up to 57.1 µM unless noted.
Test [3] in a line: Primary qHTS for Vero E6 cytotoxicity: counterscreen for inhibitors of SARS-S pseudo-typed particle cell entry (AID 1479150). Conditions: outcome: dose series up to 57.1 µM unless noted.
Test [4] is described as follows: Cytotoxicity counterscreen for inhibitors of SARS-CoV-2 cell entry (AID 1645845). Further: nearly all actives have a fitted effect of over 50% in size. Further: potency means the concentration at half of the fitted maximal effect. Conditions: outcome: dose series up to 57.1 µM unless noted. The essentials: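 Expi293F/hACE2 cells seeded overnight; cpd pin-transferred in DMSO, 1 h preincubation, + media, 48 h 37 C 5% CO2; ATPLite 1step luminescence; normalized to cells and no cells.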
A short description of test [5]: Confirmatory qHTS to identify inhibitors of SARS-CoV-2 cell entry (AID 1645844). Further: potency means the concentration at half of the fitted maximal effect; nearly all actives have a fitted effect of over 45% in size. The essentials:
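HEK293-ACE2 cells (Expi293F stably expressing human ACE2) were pretreated with compounds for 1 hr at 37C, then infected with MLV-based particles carrying Wuhan-Hu-1 spike (C-terminal 19-aa truncation). Luciferase luminescence read after 48 hr; normalized to spike PP (100%) and bald PP (0%).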

The nature of test [6]: VSVG counterscreen qHTS to identify inhibitors of SARS-CoV-2 cell entry (AID 1645847). Further: potency means the concentration at half of the fitted maximal effect; nearly all actives have a fitted effect of over 65% in size. The essentials:
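Entry of VSV-G pseudotyped particles into human ACE2-expressing HEK293 cells was measured by luciferase luminescence 48 h after infection, with compound added 1 h beforehand.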

Test [7] can be described thus: Primary qHTS to identify inhibitors of SARS-CoV-2 cell entry (AID 1645846). Further: potency means the concentration at half of the fitted maximal effect; nearly all actives have a fitted effect of over 45% in size. To be noted: SARS-CoV-2 pseudovirus cell entry assay, luminescence; activity change, negative = inhibition: at 57.1 µM (top of the series) unless noted. The essentials: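 Using luciferase-reporting pseudoviruses carrying Wuhan-Hu-1 spike, the screen tracks entry into stably ACE2-expressing cells over 48 hr. Activity is expressed relative to spike particles versus particles lacking any fusion protein.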

For the molecule `CC#CCC(C)[C@H](O)/C=C/[C@@H]1[C@H]2C/C(=C/CCCC(=O)O)C[C@H]2C[C@H]1O` (some centres undefined), the Potency entry in test [1], in test [2], in test [3] and in test [4] was “inactive” throughout.
As for `CCCCC(O)c1ccccc1` (centres undefined), the Potency entry in test [1], in test [2], in test [3] and in test [4] was “inactive” each time.
Take `CC(OC(=O)NCC1(CC(=O)O)CCCCC1)OC(=O)C(C)C` (centres undefined): the Potency result in test [1], in test [2], in test [3] and in test [4] was “inactive” in each case.
Regarding `CC1CCCCN1CCCOC(=O)c1ccccc1` (centres undefined), the Potency result in test [1], in test [2], in test [3] and in test [4] was “inactive” in each case.
Turning to `COC(=O)[C@@H](N)CS`, the Potency entry in test [1], in test [2], in test [3] and in test [4] was “inactive” in each case.
As for `CC(=O)N(CC(C)C(=O)O)c1c(I)cc(I)c(N)c1I` (centres undefined), the Potency entry in test [1], in test [2], in test [3] and in test [4] was “inactive” in each case.
For `COc1cc(N)cn[n+]1-c1ccccc1`, the Potency entry in test [1], in test [2], in test [3] and in test [4] was “inactive” each time.
Turning to `CCCCC(=O)N(Cc1ccc(-c2ccccc2-c2nn[nH]n2)cc1)[C@H](C(=O)O)C(C)C`, the Potency result in test [1], in test [2], in test [3] and in test [4] was “inactive” each time.
On to `Cc1c(C)c2c(c(C)c1OC(=O)CCC(=O)O)CC[C@@](C)(CCC[C@H](C)CCC[C@H](C)CCCC(C)C)O2`, for which the Potency result in test [1], in test [2], in test [3] and in test [4] was “inactive” each time.
Consider `C[C@@H]1C[C@H]2[C@@H]3C[C@H](F)C4=CC(=O)C=C[C@]4(C)[C@@]3(Cl)[C@@H](O)C[C@]2(C)[C@H]1C(=O)COC(=O)C(C)(C)C`, for which the Potency result in test [1], in test [2], in test [3] and in test [4] was “inactive” throughout.
As for `CC1CC(OC(=O)C(O)c2ccccc2)CC(C)(C)C1` (centres undefined), the Potency entry in test [1], in test [2], in test [3] and in test [4] was “inactive” in each case.
As to `CCOc1nc2cccc(C(=O)OC(C)OC(=O)OC3CCCCC3)c2n1Cc1ccc(-c2ccccc2-c2nn[nH]n2)cc1` (centres undefined), the Potency result in test [1], in test [2] and in test [3] was “inactive” in each case. Further, the Potency in test [5] was 2410 nM (active); in test [6], 429 nM (active).
`C[C@H]1[C@H](OC(=O)CCC(=O)O)O[C@@H]2O[C@@]3(C)CC[C@H]4[C@H](C)CC[C@@H]1[C@@]24OO3`: the Potency entry in test [1] and in test [3] was “inactive” each time. Moreover, the Potency in test [2] was 2820 nM (active); in test [5], 1360 nM (active); in test [7] it was 2240 nM (active); in test [6], 1210 nM (active).
On to `C[N+](C)(C)CC(O)CC(=O)O` (centres undefined), for which the Potency entry in test [1], in test [2], in test [3] and in test [4] was “inactive” each time.
As to `O=C(O)[C@H]1OC(O)[C@H](O)[C@@H](O)[C@@H]1O` (some centres undefined), the Potency result in test [1], in test [2], in test [3] and in test [4] was “inactive” throughout.
Consider `CC(C)N(CCCCOCC(=O)NS(C)(=O)=O)c1cnc(-c2ccccc2)c(-c2ccccc2)n1`, for which the Potency result in test [1], in test [2], in test [3] and in test [4] was “inactive” in each case.
For the molecule `Cc1nccn1CCC(C(N)=O)(c1ccccc1)c1ccccc1`, the Potency entry in test [1], in test [2], in test [3] and in test [4] was “inactive” each time.
For `C=CC1(C)CC(=O)C2(O)C(C)(O1)C(OC(C)=O)C(OC(=O)CCN(C)C)C1C(C)(C)CCC(O)C12C` (centres undefined), the Potency result in test [1], in test [2], in test [3] and in test [4] was “inactive” in each case.
Regarding `CC[C@H]1OC(=O)C[C@@H](O)[C@H](C)[C@@H](O[C@@H]2O[C@H](C)[C@@H](O)[C@H](N(C)C)[C@H]2O)[C@@H](CCN2C[C@H](C)C[C@H](C)C2)C[C@@H](C)C(=O)/C=C/C(C)=C/[C@@H]1CO[C@@H]1O[C@H](C)[C@@H](O)[C@@H](OC)[C@H]1OC`, the Potency entry in test [1], in test [2], in test [3] and in test [4] was “inactive” throughout.
As to `C=Cc1c(C)c2cc3nc(c(CC(=O)N[C@@H](CC(=O)O)C(=O)O)c4nc(cc5[nH]c(cc1[nH]2)c(C)c5CC)C(C)=C4C(=O)O)[C@@H](CCC(=O)O)[C@@H]3C`, the Potency result in test [1], in test [2], in test [3] and in test [4] was “inactive” in each case.
Regarding `CCCCCCCCCCCCOC(=O)CS(=O)(=O)O`, the Potency result in test [1], in test [2], in test [3] and in test [4] was “inactive” in each case.
As to `CCCCCCC(=O)O[C@H]1CC[C@H]2[C@@H]3CCc4cc(O)ccc4[C@H]3CC[C@]12C`, the Potency entry in test [1], in test [2], in test [3] and in test [4] was “inactive” each time.
`O=C(Nc1ccc(O)cc1)c1ccccc1O`: the Potency result in test [1], in test [2], in test [3] and in test [4] was “inactive” in each case.
Consider `O=P(O)(O)OC(CO)CO`, for which the Potency entry in test [1], in test [2], in test [3] and in test [4] was “inactive” in each case.
On to `N[C@H](Cc1cnc[nH]1)C(=O)O`, for which the Potency result in test [1], in test [2], in test [3] and in test [4] was “inactive” each time.
Turning to `CCC(c1ccccc1)c1c(O)c2ccccc2oc1=O` (centres undefined), the Potency result in test [1], in test [2], in test [3] and in test [4] was “inactive” in each case.
For the molecule `C[C@H](Cc1cc2c(c(C(N)=O)c1)N(CCCO)CC2)NCCOc1ccccc1OCC(F)(F)F`, the Potency entry in test [1], in test [2], in test [3] and in test [4] was “inactive” in each case.
Turning to `O=C(c1ccc(F)c(F)c1Nc1ccc(I)cc1F)N1CC(O)([C@@H]2CCCCN2)C1`, the Potency result in test [1], in test [2] and in test [3] was “inactive” throughout. Moreover, the Potency in test [4] was 31600 nM (active).
Consider `COc1ccc(CNCC(O)COc2ccc3[nH]c(=O)ccc3c2)cc1OC` (centres undefined), for which the Potency entry in test [1], in test [2], in test [3] and in test [4] was “inactive” in each case.
